Screening data: PubChem, National Center for Advancing Translational Sciences (NCATS)
DRD3 antagonist – antagonists of human D3 dopamine receptor; D3R cells, DiscoveRx beta-arrestin luminescence, antagonist mode; stronger effect = lower value; max response, negative = inhibition, %; 2.5% of 360,000 active; P35462; in the data active = max response below about -50%; inconclusive = no clear call, values can overlap the other calls; also: % is scaled to controls: 0 for no effect and ±100 for the full control effect
Target sequence (P35462 whole entry, looked up): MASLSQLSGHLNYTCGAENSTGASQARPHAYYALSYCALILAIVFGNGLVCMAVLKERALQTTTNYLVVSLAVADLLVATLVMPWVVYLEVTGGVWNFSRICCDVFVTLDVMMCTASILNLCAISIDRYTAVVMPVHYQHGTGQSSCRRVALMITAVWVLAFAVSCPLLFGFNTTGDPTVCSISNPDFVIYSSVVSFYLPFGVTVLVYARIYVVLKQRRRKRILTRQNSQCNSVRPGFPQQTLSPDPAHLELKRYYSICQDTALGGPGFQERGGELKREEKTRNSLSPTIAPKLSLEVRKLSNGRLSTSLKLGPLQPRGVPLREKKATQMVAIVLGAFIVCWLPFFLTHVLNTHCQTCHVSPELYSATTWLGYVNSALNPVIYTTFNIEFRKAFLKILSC
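Cells plated overnight at 1500 cells/well, then exposed to library compounds with dopamine controls for 90 minutes at 37 degrees C. DiscoveRx reagent added for 30–60 minutes at room temperature; luminescence read, quantitative HTS format.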
MCF10A rereplic – inducers of DNA re-replication in MCF 10A breast cells; MCF 10A DNA re-replication, Hoechst nuclear intensity, 48 h; Potency, µM (top dose mostly 46.1 µM), for the others: top-dose activity, positive = re-replication, most hits filed as activators; 2.9% of 350,000 active; AID 624296; also: potency is read from the fitted curve at half-maximal effect; % of control where 0% means no effect; nearly all actives have a fitted effect of over 50% in size
DRD3 agonist – agonists of human D3 dopamine receptor | P35462 | D3R DiscoveRx beta-arrestin cells, luminescence, 90 min | max activation, % | 0.58% of 410,000 active; in the data active = max activation above about 30%; also: 0% is about no effect
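Agonist mode: compounds and dopamine controls were applied to plated cells for 90 min at 37 degrees C after an overnight attachment at 1500 cells/well. Luminescent read-out followed 30 - 60 minutes at room temperature with DiscoveRx detection reagent.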
KB-3-1 tox – kills parental KB-3-1 adenocarcinoma cells; Potency, µM (highest dose often 46.1 µM), hits mostly cytotoxic; KB-3-1 viability, CellTiter-Glo ATP luminescence, 72 h; 1.4% of 400,000 active; also: potency is read from the fitted curve at half-maximal effect; % is scaled to controls: 0 for no effect and ±100 for the full control effect; nearly all actives have a fitted effect of over 60% in size
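Viability of parental KB-3-1 cells, measured by CellTiter-Glo luminescence, followed a 72 h incubation at 37 °C with pinned compounds in phenol-red-free DMEM containing 10% FBS.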
SW480 rereplic – DNA re-replication induction in SW480 cells. SW480 DNA re-replication, Hoechst DNA content imaging, 48 h. Potency, µM (highest dose often 46.1 µM), inactives show at the highest dose re-replication activation, hits mostly activators. 1.8% of 340,000 active. AID 624297; also: potency is read from the fitted curve at half-maximal effect; % of control where 0% means no effect; nearly all actives have a fitted effect of over 55% in size
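Readout is total intensity of Hoechst-stained nuclei, excited at 405 nm and collected at 500-530 nm. Compound treatment lasted 48 hr at 37 C in 5% CO2 before staining.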
KB-V1 cytotox – KB-V1 MDR subline cytotoxicity; KB-V1 MDR cells viability, CellTiter-Glo, 72 h; Potency, µM (highest dose often 46.1 µM), hits mostly cytotoxic; 3.4% of 400,000 active; AID 1347076; also: potency is read from the fitted curve at half-maximal effect; % is scaled to controls: 0 for no effect and ±100 for the full control effect; nearly all actives have a fitted effect of over 60% in size
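Cytotoxicity toward P-gp-expressing KB-V1 cells was determined as loss of CellTiter-Glo luminescence after 72 h at 37 degrees C. Compounds were tested in quantitative HTS format across a concentration range, with curves fitted to normalized data.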
* = called active by the depositor; i = inactive; ? = inconclusive; . = no result shown; [ ] = dose if it differs, or a comment. This is a sample that favours compounds with a hit; in the whole collection about 8.9% have one here. Unless noted, calls follow the shape of the dose curve; as a rule, active = well fitted curve in the direction sought with a large enough effect; inconclusive = small, poorly fitted or top-dose-only effect, or another doubt; inactive = no such curve, though single readings can be large; an effect the other way counts as inactive or inconclusive.

SMILES | DRD3 antagonist | MCF10A rereplic | DRD3 agonist | KB-3-1 tox | SW480 rereplic | KB-V1 cytotox
CNCCOc1ccccc1OC(C)C | -79.5* | -2.0% | -16.5 | i | -2.9% | i
COc1ccccc1N1CCN(C(=O)Cn2cnc3onc(-c4ccc(F)cc4)c3c2=O)CC1 | . | . | -5.5 | i | . | i
CCOc1ccccc1N(C)C(=O)C1CCCN(c2ncnc3onc(-c4ccc(F)cc4)c23)C1 (stereo unspecified) | . | . | 3.9 | i | . | i
O=C(N/N=C/c1ccc2c(c1)OCO2)C1COc2ccccc2O1 (stereo unspecified) | -11.4 | 9.2% | -1.7 | i | 0.5% | 10.3µM*
CCn1c(=N)c(C(=O)NCc2ccccc2)cc2c(=O)n3cc(C)ccc3nc21 | . | . | 8.8 | i | . | ?
COc1cccc(-n2cc(C(=O)Nc3ccccc3C(N)=O)c3ccccc3c2=O)c1 | . | . | 0.3 | . | . | .
Cc1ccc(CN2CCCN(C)CC2)c(C)c1 | -5.6 | 20.6µM* | -10.6 | i | -1.1% | i
Cc1ccccc1NS(=O)(=O)c1cccc(-c2nnc(-c3ccccc3)o2)c1 | -20.2 | 13.8% | 0.7 | i | -18.4% | i
CCOCCCNC(=O)CN1C(=O)CCn2nc(-c3cccn3C)cc21 | . | . | 0.0 | i | . | i
CCC(CCNC(=O)c1ccccc1)(CCNC(=O)c1ccccc1)[N+](=O)[O-] | -1.8 | 1.8% | -7.0 | i | -3.2% | 20.6µM*
CCOc1cc(CNCCSc2nnnn2C)ccc1OCc1ccc(Cl)cc1Cl | . | . | -12.1 | i | . | ?
O=S(=O)(CS(=O)(=O)c1ccc(Cl)cc1)c1ccc(Cl)cc1 | 6.8 | 20.6µM* | -1.8 | i | -15.2% | i
CCC(CC)C(=O)c1c[nH]c(C(=O)NN)c1 | -27.4 | 10.3µM* | -7.5 | i | ? | i
O=C(NCCc1ccc(F)cc1)C(=O)NCC(c1cccs1)S(=O)(=O)c1ccccc1 (stereo unspecified) | . | . | -3.0 | i | . | i
CNc1nc(NCc2cccc(OC)c2)c2sccc2n1 | ? | . | 2.7 | i | . | i
COc1ccc2[nH]c(=O)c(CN(C(=O)NC3CCCCC3)C3CCCCC3)cc2c1 | -19.6 | 2.2% | 0.1 | ? | 16.2% | 10.3µM*
CNc1nc(NCc2ccco2)c2ccccc2n1 | . | . | . | ? | . | i
CCCNc1nc2c(c(=O)n(C)c(=O)n2C)n1Cc1cccc(C)c1 | 25.7 | 4.9% | 7.1 | ? | 11.2% | 9.2µM*
N#C/C(=C\c1ccc(OC(F)F)cc1)C(=O)N1CCCCC1 | ? | 13µM* | -15.8 | i | -1.5% | i
CCn1ncc(/C=N\NC(=O)c2csc3ccccc23)c1C | -18.1 | 10.3µM* | -4.5 | 6.51µM* | 11.6µM* | ?
CCCN1CCN(c2cccc(Nc3nn4c(=O)c5ccccc5nc4s3)c2)CC1 | . | . | . | ? | . | i
CN(C)c1ccc(CC2CCc3ccccc32)cc1 (stereo unspecified) | . | . | . | i | . | i
O=C(CSC1=NC2(CCCCCC2)N=C1c1ccccc1)Nc1ccc2c(c1)OCCO2 | -6.4 | 0.5% | -3.6 | i | 14.3% | i
Cc1cccc(/N=C/c2nc(-c3ccccc3Br)oc2O)n1 | -5.4 | -17.5% | -2.4 | i | 4.11µM* | i
Cc1nc(C)c(-c2csc(Nc3ccc(N)cc3)n2)s1 | 15.4 | 26.8% | -7.9 | i | 1.2% | i
SMILES | DRD3 antagonist | MCF10A rereplic | DRD3 agonist | KB-3-1 tox | SW480 rereplic | KB-V1 cytotox
O=c1[nH]nc(-c2ccccc2)c2ccccc12 | 17.5 | 4.3% | 7.2 | i | -7.9% | i
C=CCn1c(SCc2c(C)noc2C)nc2cc(C(=O)O)ccc2c1=O | 8.5 | 2.91µM* | 35.6* | ? | ? | ?
COc1cccc(CNC(=O)CCl)c1 | 2.9 | -2.0% | -4.7 | i | -1.5% | i
COc1ccccc1NC(=O)Nc1nnc(C(C)c2ccccc2)s1 (stereo unspecified) | -8.5 | 23.1µM* | 4.3 | i | ? | i
COc1ccc(C)cc1NC(=O)c1c2c(nc3ccccc13)C(=O)N(C1CCCCC1)C2 | . | . | -3.4 | i | . | i
COc1cc2c(cc1OC)C(C)N(C(=O)Nc1ccc(F)cc1)CC2 (stereo unspecified) | 5.6 | ? | 2.4 | 13µM* | ? | 11.6µM*
COc1ccc(Cn2cc(C(=O)c3ccc(C)c(C)c3)c(=O)c3ccccc32)cc1 | . | . | 16.9 | i | . | i
CCN(CC)c1ccc(-c2nc3cnccn3c2NC2CCCC2)cc1 | -3.7 | 16.4µM* | -2.7 | ? | 20.6µM* | i
COc1cc(OC)c2ccc(=O)oc2c1C(CCN1CCCC(C)C1)c1ccc(N(C)C)cc1 (stereo unspecified) | -59.5* | 3.7% | -61.9 | i | -12.8%[9.22 µM] | i
COc1ccccc1CN1C(=O)CN(C2CCCC2)C(=O)C1c1ccc(F)cc1 (stereo unspecified) | 0.0 | -6.5% | -9.7 | i | 18.4% | 3.66µM*
CCOc1ccc(NC(=O)Cn2c(=O)oc3cc(S(=O)(=O)N4CCC(C)CC4)ccc32)cc1 | . | . | -3.3 | i | . | i
CCOc1ccc(-c2cc(C(=O)Nc3ccc(NC(C)=O)cc3)no2)cc1 | . | . | 0.6 | . | . | .
CC1(C)Cc2ccccc2-c2nnc(SCC(=O)N3CCc4ccccc43)n21 | -28.2 | 0.9% | -3.2 | i | 6.8% | 4.11µM*
Cc1c(NC(=O)Cc2ccc(F)cc2)cccc1-c1nc2cccnc2s1 | . | . | -6.6 | . | . | .
Cc1ccc(-c2ccc(=O)[nH]n2)cc1 | -2.4 | 0.3% | 2.8 | i | 0.1% | ?
COc1ccc2nc(NC(=O)CCn3cccc3)sc2c1 | 8.9 | 2.4% | -3.8 | i | 1.1% | 18.4µM*
Cc1ccc2nc3cc([N+](=O)[O-])cc([N+](=O)[O-])c3cc2c1 | -16.8 | ? | -10.8 | ? | 0.651µM* | ?
C[n+]1c2cc(N)ccc2cc2ccc(N)cc21 (tested in a mixture with another compound) | . | . | 13.2 | . | . | .
O=C(COC(=O)C1Cc2ccccc2CN1C(=O)c1ccccc1Cl)Nc1ccc(N2CCOCC2)cc1 (stereo unspecified) | ? | 7.8% | -7.4 | i | 26.2% | 14.6µM*
C=C(c1ccc2nc(NC(=O)OC)[nH]c2c1)c1cccs1 | -19.9 | 0.581µM* | -11.9 | ? | 0.731µM* | 0.651µM*
CC(C)c1cc(CN2C(C)COCC2C)cc(C(C)C)c1O (stereo unspecified) | 0.0 | 2.4% | -25.4 | ? | -3.0% | 16.4µM*
